# Laboratory results reported in the supplement of paper PMC13380429.
# Test system: Vero E6 infected with SARS-CoV-2
# Test: morphology score (similarity to uninfected cells); higher = more like uninfected cells
# Settings: 24 h
row,SMILES,morphology score
1,C=CCCCCCCCCC(=O)[O][Zn][O]C(=O)CCCCCCCCC=C [zinc-undecylenate] (10 µM),0.0826
2,COc1cccc2c1C(=O)c1c(O)c3c(c(O)c1C2=O)C[C@@](O)(C(=O)CO)C[C@@H]3O[C@H]1C[C@H](N)[C@H](O[C@@H]2CCCCO2)[C@H](C)O1 [pirarubicin] (10 µM),-0.0488
3,CC(C)(C)NCC(O)c1cc(Br)no1 (stereo unspecified) [broxaterol] (10 µM),-0.00593
4,CC(=O)NCCCOc1ccc(C(=O)N2CCC(N3C(=O)CCc4ccccc43)CC2)cc1 (10 µM),0.184
5,COC(=O)Nc1ccc(-c2nc(N3CCOCC3)c3cnn(C4CCN(C(=O)OC)CC4)c3n2)cc1 (0.833333 µM),0.00734
6,Cc1ccc(/C=C2/C(=O)C3(C)CCC2C3(C)C)cc1 (stereo unspecified) [3-(4-methylbenzylidene)camphor] (10 µM),-0.0397

# Test system: Vero E6 infected with SARS-CoV-2
# Test: SARS-CoV-2 infection rate relative to infected DMSO; higher = more infection, active = 60 or less
# Settings: 24 h
row,SMILES,SARS-CoV-2 infection rate
1,C[C@@H]1CN(CC(=O)Nc2ccc3c(c2)Cc2cccc(-c4cc(=O)cc(N5CCOCC5)o4)c2S3)C[C@H](C)O1 (10 µM),60% (active)
2,CC(C)(C(=O)O)c1ccc(C(=O)CCCN2CCC(OC(c3ccccc3)c3ccccc3)CC2)cc1 [carebastine] (10 µM),103% (inactive)
3,Cc1c(N)cccc1Cn1ccc(OCCc2cccs2)cc1=O (10 µM),102% (inactive)
4,CCNC(=O)[C@@H]1CCCN1C(=O)[C@H](CCCNC(=N)N)NC(=O)[C@H](CC(C)C)NC(=O)[C@@H](C)NC(=O)[C@H](Cc1ccc(O)cc1)NC(=O)[C@H](CO)NC(=O)[C@H](Cc1c[nH]c2ccccc12)NC(=O)[C@H](Cc1cnc[nH]1)NC(=O)[C@@H]1CCC(=O)N1 [alarelin] (10 µM),114% (inactive)
5,"Clc1cccc(/C=N/N=C/c2cccc(Cl)c2)c1 [3,3'-dichlorobenzaldazine] (10 µM)",99% (inactive)
6,COCCOc1ccc(N2CCN(CCn3ncc4c3nc(N)n3nc(-c5ccco5)nc43)CC2)cc1 [preladenant] (10 µM),111% (inactive)
7,CC(C)(O)C(=O)Nc1ccc([N+](=O)[O-])c(C(F)(F)F)c1 [2-hydroxyflutamide] (10 µM),108% (inactive)
8,Cn1cc(-c2ccncc2)c(-c2ccc(OCc3ccc4ccccc4n3)cc2)n1 (10 µM),8% (active)
9,CCC(=O)NCC[C@@H]1CCc2ccc3c(c21)CCO3 [ramelteon] (10 µM),114% (inactive)
10,O=C(c1ccccc1)c1ccc2n1CCC2C(=O)O (stereo unspecified) [ketorolac] (10 µM),107% (inactive)
11,O=C(Oc1ccc(Br)cc1)N1CCN2CCC1CC2 (10 µM),92% (inactive)
12,Cc1cccc(Nc2ccncc2S(=O)(=O)NC(=O)NC(C)C)c1 [torasemide] (10 µM),102% (inactive)
13,Cc1ccc([N+](=O)[O-])cc1S(=O)(=O)N(C)/N=C/c1cnc2ccc(Br)cn12 (0.833333 µM),112% (inactive)
14,COc1ccc(C2C(=O)c3ccccc3C2=O)cc1 [anisindione] (10 µM),114% (inactive)
15,CCC(C)n1ncn(-c2ccc(N3CCN(c4ccc(OCC5COC(Cn6cncn6)(c6ccc(Cl)cc6Cl)O5)cc4)CC3)cc2)c1=O (stereo unspecified) [itraconazole] (10 µM),104% (inactive)
16,Cn1c(=O)c2c(ncn2CC(=O)O)n(C)c1=O [acefylline] (10 µM),100% (inactive)
17,O.O.O.O.O=C([O-])CC(O)(CC(=O)[O-])C(=O)[O-].[Li+].[Li+].[Li+] [lithium-citrate] (10 µM),89% (inactive)
18,N#Cc1cc(F)cc(-c2nc(-c3ccc(F)cn3)no2)c1 (10 µM),89% (inactive)
19,CC(Oc1ccc(O)cc1)(P(=O)(O)O)P(=O)(O)O (10 µM),107% (inactive)
20,CCCCCCOc1nsnc1C1=CCCN(C)C1 [xanomeline] (10 µM),71.5% (inactive)

row,SMILES,SARS-CoV-2 infection rate
1,O=P(O)(O)C(O)(Cn1ccnc1)P(=O)(O)O [zoledronic-acid] (10 µM),116% (inactive)
2,Cc1ccc(Nc2c(F)cccc2Cl)c(CC(=O)O)c1 [lumiracoxib] (10 µM),109% (inactive)
3,C[C@](O)(COc1ccc(C#N)cc1)C(=O)Nc1ccc(C#N)c(C(F)(F)F)c1 [ostarine] (10 µM),112% (inactive)
4,O=C(NO)c1ccc2[nH]c(=O)c(CCCc3ccccc3)nc2c1 (10 µM),100% (inactive)
5,Cc1ccc2c(Cl)cc(Cl)c(O)c2n1 [chlorquinaldol] (10 µM),99% (inactive)
6,c1cc2c3c(c1)c1c(n3CCNC2)CCCC1 (10 µM),104% (inactive)
7,CN1C(=O)CC[C@H]1c1cccnc1 [cotinine] (10 µM),108% (inactive)
8,CCCN1CCN(c2ccc(C(=O)NC3(C(=O)NCC#N)CCCCC3)cc2)CC1 [balicatib] (10 µM),46% (active)
9,CCN1CCN(Cc2ccc(C(=O)Nc3ccc(C)c(Oc4ccc5c(c4)CC(=O)N5)c3)cc2C(F)(F)F)CC1 (0.833333 µM),104% (inactive)
10,CCCCCOC(=O)Nc1nc(=O)n([C@@H]2O[C@H](C)[C@@H](O)[C@H]2O)cc1F [capecitabine] (10 µM),114% (inactive)
11,O=NN(CCCl)C(=O)NC1CCCCC1 [lomustine] (10 µM),108% (inactive)
12,COc1ccc2nc3cc(Cl)ccc3c(Nc3cc(CN4CCCC4)c(O)c(CN4CCCC4)c3)c2n1 [pyronaridine] (0.833333 µM),100% (inactive)
13,O=C(c1ccc(/C=C/c2n[nH]c3ccccc23)cc1)N1CCNCC1 (10 µM),94.5% (inactive)
14,Cc1c(-c2ccnn2C)cc(C(=O)NCc2ccc(S(C)(=O)=O)cn2)c(=O)n1-c1cccc(C(F)(F)F)c1 (10 µM),106% (inactive)
15,C=CCCCCCCCCC(=O)[O][Zn][O]C(=O)CCCCCCCCC=C [zinc-undecylenate] (10 µM),110% (inactive)
16,COc1cccc2c1C(=O)c1c(O)c3c(c(O)c1C2=O)C[C@@](O)(C(=O)CO)C[C@@H]3O[C@H]1C[C@H](N)[C@H](O[C@@H]2CCCCO2)[C@H](C)O1 [pirarubicin] (10 µM),118% (inactive)
17,CC(C)(C)NCC(O)c1cc(Br)no1 (stereo unspecified) [broxaterol] (10 µM),112% (inactive)
18,CC(=O)NCCCOc1ccc(C(=O)N2CCC(N3C(=O)CCc4ccccc43)CC2)cc1 (10 µM),102% (inactive)
19,COC(=O)Nc1ccc(-c2nc(N3CCOCC3)c3cnn(C4CCN(C(=O)OC)CC4)c3n2)cc1 (0.833333 µM),120% (inactive)
20,Cc1ccc(/C=C2/C(=O)C3(C)CCC2C3(C)C)cc1 (stereo unspecified) [3-(4-methylbenzylidene)camphor] (10 µM),114% (inactive)
